Reference: PubChem BioAssay AID1159580 (chemical genetic matrix, 2015)
The whole screen tested about 5,500 compounds, of which about 2,000 (36%) were called active. About 18% were inconclusive and are not listed. Rule as the data show it: active = normalized growth mostly below about 0.91 (no sharp cut-off); inconclusive = no clear call, values can overlap the other calls; inactive = mostly above about 0.92. The list shows a part of the results.

Test: chemical genetic growth profiling, strain panel (AID 1159580);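 also: tested at 20 µM; growth read once vehicle control cultures reached saturation at 30 °C; 1 = growth at the plate median or of vehicle wells; lower values mean less growth of the strain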
Details: S. cerevisiae deletion strains, growth OD

Measured: normalized growth

N[C@@H](C(=O)O)c1ccccc1
inactive: locus YAL013W, strain DEP1, active compounds read low 1 | locus YBR229C, strain ROT2, active compounds read low 1 | locus YDL101C, strain DUN1, active compounds read low 1.01 | locus YDR150W, strain NUM1, active compounds read low 0.997 | locus YEL061C, strain CIN8, active compounds read low 1 | locus YGR078C, strain PAC10, active compounds read low 0.998 | locus YHR030C, strain SLT2, active compounds read low 0.927 | locus YHR087W, strain rtc3, active compounds read low 0.998 | locus YJR043C, strain POL32, active compounds read low 1.01 | locus YJR075W, strain HOC1, active compounds read low 0.992 | locus YLR039C, strain RIC1, active compounds read low 0.981 | locus YLR058C, strain SHM2 (second series), active compounds read low 0.992 | locus YLR085C, strain ARP6, active compounds read low 1.04 | locus YLR262C, strain YPT6, active compounds read low 0.954 | locus YML094W, strain GIM5, active compounds read low 1.03 | locus YMR219W, strain ESC1, active compounds read low 1 | locus YMR263W, strain SAP30, active compounds read low 0.987 | locus YNL128W, strain TEP1, active compounds read low 0.985 | locus YNL153C, strain GIM3, active compounds read low 0.999 | locus YNL298W, strain CLA4 (second series), active compounds read low 1.02 | locus YNL322C, strain KRE1, active compounds read low 1.01 | locus YNR030W, strain Alg12, active compounds read low 1.03 | locus YPL055C, strain LGE1, active compounds read low 0.996 | locus YPL241C, strain CIN2, active compounds read low 1.02 | locus YPR135W, strain CTF4, active compounds read low 0.974
